Source: article PMC4336329 (PLoS ONE, 2015)
The campaign covered roughly 310,000 compounds. About 14,000 (4.5%) showed an effect of 50% or more. The effect is printed as a negative number. This is one part of a sample in which strong results are shown more often than they occur.

Target: human ether-à-go-go-related gene (hERG) potassium channel (human, UniProt Q12809)
Experiment: primary screen, population patch clamp on CHO cells stably expressing hERG; higher = less effect of the substance
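Note: peak tail current of the secondary pulse compared with the same well before compound.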

Sequence of human ether-à-go-go-related gene (hERG) potassium channel (Q12809 whole entry, looked up): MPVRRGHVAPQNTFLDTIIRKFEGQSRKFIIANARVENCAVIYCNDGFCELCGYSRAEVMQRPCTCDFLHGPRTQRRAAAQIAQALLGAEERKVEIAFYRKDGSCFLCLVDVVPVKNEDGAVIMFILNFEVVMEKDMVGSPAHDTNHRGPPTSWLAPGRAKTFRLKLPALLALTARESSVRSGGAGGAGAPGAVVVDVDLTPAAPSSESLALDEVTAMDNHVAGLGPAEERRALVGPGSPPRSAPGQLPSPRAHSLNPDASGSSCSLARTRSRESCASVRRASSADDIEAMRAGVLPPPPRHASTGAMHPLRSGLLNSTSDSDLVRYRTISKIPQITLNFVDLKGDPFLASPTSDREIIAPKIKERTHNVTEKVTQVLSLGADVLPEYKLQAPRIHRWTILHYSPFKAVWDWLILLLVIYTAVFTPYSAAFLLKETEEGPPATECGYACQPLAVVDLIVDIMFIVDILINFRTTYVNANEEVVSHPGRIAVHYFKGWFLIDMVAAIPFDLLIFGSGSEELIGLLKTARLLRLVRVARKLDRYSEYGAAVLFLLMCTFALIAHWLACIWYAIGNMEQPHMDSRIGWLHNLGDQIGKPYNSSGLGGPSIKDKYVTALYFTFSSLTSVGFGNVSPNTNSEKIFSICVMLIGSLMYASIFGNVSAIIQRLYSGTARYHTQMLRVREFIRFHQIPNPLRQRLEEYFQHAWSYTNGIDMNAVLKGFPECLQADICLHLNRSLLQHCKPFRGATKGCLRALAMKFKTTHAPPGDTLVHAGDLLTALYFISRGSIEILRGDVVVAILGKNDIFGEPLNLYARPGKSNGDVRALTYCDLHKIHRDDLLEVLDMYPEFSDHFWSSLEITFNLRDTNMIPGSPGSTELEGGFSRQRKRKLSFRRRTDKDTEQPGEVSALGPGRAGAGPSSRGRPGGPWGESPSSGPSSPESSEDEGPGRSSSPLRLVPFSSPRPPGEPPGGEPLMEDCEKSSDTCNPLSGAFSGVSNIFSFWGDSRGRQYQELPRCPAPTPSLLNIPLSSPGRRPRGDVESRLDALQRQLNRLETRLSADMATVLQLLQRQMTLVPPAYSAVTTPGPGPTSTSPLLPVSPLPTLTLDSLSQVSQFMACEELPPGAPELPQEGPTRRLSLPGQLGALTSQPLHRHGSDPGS

Row | Compound | hERG current change (%, negative = inhibition) at 10uM
1 | O=C(c1cccc(NS(=O)(=O)c2ccc(F)c(F)c2)c1)N1CCN(Cc2ccccc2)CC1 | -26.8%
2 | CC(=O)c1ccc(N2CCN(C(=O)c3ccc(NC4=NC5CS(=O)(=O)CC5S4)cc3)CC2)cc1 (stereo not shown) | -1.77%
3 | COc1ccc(S(=O)(=O)N2CC(=O)Nc3ccccc32)cc1 | -6.04%
4 | COc1ccc(C(=O)N/C(=C\c2ccco2)C(=O)NCc2ccco2)cc1 | -19.7%
5 | Cc1nc(N2CCN(Cc3ccccc3)CC2)c(C#N)c2c1COC(C)(C)C2 | -5.21%
6 | COc1ccc(N2CCN(CCNC(=O)Nc3cc(Cl)ccc3OC)CC2)cc1 | 3.23%
7 | CCC(CC)c1nnc(NC(=O)C2CC(=O)N(CCc3ccc(OC)c(OC)c3)C2)s1 (stereo not shown) | -0.537%
8 | O=c1c(C=NCc2cccnc2)c(C(F)(F)F)[nH]n1-c1nc2ccccc2s1 | 9.04%
9 | CCN1CCN(Cc2cc(=O)oc3cc4c(cc23)CCC4)CC1 | -29.7%
10 | CCOC(=O)c1ccc(NC(=S)N(Cc2cccnc2)Cc2ccco2)cc1 | -53.2%
11 | O=C(COc1ccc2ccccc2c1)N1CCCC1 | -13.3%
12 | CCOC(=O)C1CCN(c2c(Nc3ccc(C)c(C)c3)c(=O)c2=O)CC1 | -12.6%
13 | Cc1ccccc1NC(=O)NCCCN1CCN(C)CC1 | 28.1%
14 | COc1cc(CC(=O)OCC(=O)c2ccc3c(c2)OCCO3)cc(OC)c1OC | -58.6%
15 | Cc1ccc(/C=N/NC(=O)COc2ccccc2-c2ccccc2)cc1 | -3.49%
16 | CCOC(=O)N1CCC(=NNc2ccc(S(N)(=O)=O)cc2[N+](=O)[O-])CC1 | -11.8%
17 | Cc1oc(-c2ccc(Cl)cc2)nc1CS(=O)CC(=O)NCc1ccco1 (stereo not shown) | -35.6%
18 | CC1CCc2sc(C(=O)NCC(C)(C)N3CCOCC3)cc2C1 (stereo not shown) | -32.6%
19 | Cc1cc(C(=O)N/N=C2/CC(C)CC(C)(C)C2)c(C)o1 (stereo not shown) | -8.27%
20 | O=C(Nc1ccccc1)N1CCCN(c2nccc(C(F)(F)F)n2)CC1 | -5.36%

Row | Compound | hERG current change (%, negative = inhibition) at 10uM
21 | Cc1cn(-c2ccc(Br)cc2)[nH]c1=O | 8.3%
22 | COc1cc(/C=C2/SC(=S)N(CC(=O)O)C2=O)ccc1OCC(=O)Nc1ccc(C)c(C)c1 | -6.69%
23 | CCCC12CN3CC(C)(CN(C1)C3c1ccco1)C2=O (stereo not shown) | -4.64%
24 | CCOC(=O)N1CCN(C(=O)c2ccc(S(=O)(=O)NCc3ccco3)cc2)CC1 | -2%
25 | CCOc1ccccc1NC(=O)C1CCCN1C(=O)c1cccs1 (stereo not shown) | 7.83%
26 | CCC(C)NC(=O)c1ccc(CSc2nc3ccncc3n2Cc2ccc(F)cc2)cc1 (stereo not shown) | -59%
27 | CCN1CCc2c(sc(NC(=O)c3ccc(C(=O)c4ccccc4)cc3)c2C(N)=O)C1.Cl | -55.4%
28 | COc1cc(CNn2nnnc2N)ccc1OCc1c(Cl)cccc1Cl | -1.22%
29 | CC1(C)CC(=O)C2=C(C1)N(c1cccnc1)C(N)=C(C#N)C2c1cccs1 (stereo not shown) | -5.86%
30 | COc1cccc(CCNC(=O)CCc2nnc(-c3ccc4c(c3)OCO4)o2)c1 | -7.05%
31 | COc1ccc(C(=O)C2CCN(C(=O)c3ccco3)CC2)cc1 | -13.4%
32 | Cc1ccc(NC(=O)Cn2ncc3c([nH]c4ccccc43)c2=O)cc1Cl | 21.4%
33 | CCOc1ccc(OCCC(=O)OCC(=O)N2CCN(c3ccc(OC)cc3)CC2)cc1 | 6.92%
34 | O=C(NCCc1csc(-c2cccnc2)n1)c1ccc(Br)o1 | -10.9%
35 | O=C(c1cc(-c2ccccc2)nn1CC1CC(c2cccnc2)=NO1)N1CCOCC1 (stereo not shown) | -4.25%
36 | O=C(/C=C/c1ccc(Cl)cc1)N1CCN(c2ccc(Cl)cc2[N+](=O)[O-])CC1 | -92.9%
37 | CCNC(=O)/C(=C\C=C\c1ccccc1)NC(=O)c1ccc(Br)o1 | -18.2%
38 | COc1ccc(C(=O)NCCNc2ccc([N+](=O)[O-])cc2)cc1OC | -1.31%
39 | CCOCCCNC(=O)c1cc2c(=O)n3cccc(C)c3nc2s1 | 12.6%
40 | COc1ccccc1CNC(=O)c1cc(-c2ccccc2C)nn1CC1CC(c2cccnc2)=NO1 (stereo not shown) | -2.89%

Row | Compound | hERG current change (%, negative = inhibition) at 10uM
41 | Cc1c(N)cccc1-n1cccc1 | 16.2%
42 | CC(=O)Nc1ccc(NC(=S)NC(=O)/C=C/c2ccc(Cl)cc2)cc1 | 17.7%
43 | O=S(=O)(NCC(c1ccco1)N1CCN(c2ccccc2)CC1)c1ccc(F)cc1 (stereo not shown) | 0.0547%
44 | CSc1nc(N2CCOCC2)cc(N2CCOCC2)n1 | 7.09%
45 | Cc1cccc(COc2ccc(/C=C3/C(=O)N(C)C(=S)N3C)cc2)c1 | 15.7%
46 | Cc1ccc(S(=O)(=O)CCC(=O)N2CCc3ccccc32)cc1 | -16%
47 | O=C(OCC(=O)N1CCN(C(=O)c2ccco2)CC1)c1cc(-c2ccccc2)nc2ccccc12 | -60.3%
48 | COc1ccc(C(=O)N=C2SC3CS(=O)(=O)CC3N2Cc2ccccc2)cc1OC (stereo not shown) | 13.3%
49 | COc1ccc(N2CCN(CCCNC(=O)Cn3c(=O)c4cccn4c4cccnc43)CC2)cc1 | -57.2%
50 | Cc1ccccc1NC(=O)C(Cc1ccccc1)n1cccc1 (stereo not shown) | -0.159%
51 | Cn1nc(-c2ccc(NCCO)c([N+](=O)[O-])c2)c2ccccc2c1=O | -2.29%
52 | CCCN(CCC)CC(O)CN(c1ccccc1)S(=O)(=O)c1ccc(C)cc1 (stereo not shown) | -80.3%
53 | COc1ccc(S(=O)(=O)Nc2nc3c(s2)C(=O)CC(C)(C)C3)cc1 | -10.3%
54 | COCCN(C(=O)COC(=O)c1ccccc1Oc1ccccc1)c1c(N)n(Cc2ccccc2)c(=O)[nH]c1=O | -21.6%
55 | Cc1nn2c(NCc3ccccn3)c3c(nc2c1-c1ccccc1)CCC3 | -51%
56 | CCCCOC(=O)c1ccc(NC(=O)/C=C/c2cccs2)cc1 | -17.1%
57 | CN1CCN(c2nc3c(c(=O)[nH]c(=O)n3C)n2CCCSc2nnnn2-c2ccccc2)CC1 | -51.2%
58 | C=CCC(=O)N(CC)CC1CCCN(CCc2cccc(F)c2)C1 (stereo not shown) | -54.2%
